In the supplement of paper PMC6555819:

How the values were obtained:
Test in all cases: PBM binding z-score (relative to random genomic background probes); higher = stronger binding; sequences stand for … in GC…GCGATTGACAGCGTAGAATGAAGG
[1] = tested on: RARb homodimer (NR concentration 270 nM)
Outline: (§1)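 For binding z-scores, the reference was random background probes on custom Agilent 4×180K protein-binding microarrays. These arrays were incubated 1 h with ligand-free nuclear receptor dimers in PBS pH 7.4, 2% milk, 0.02% Triton X-100, 1 mM DTT, 0.2 mg/mL BSA and 0.4 mg/ml salmon testes DNA. Fluorescence was scanned after antibody detection of each partner (one per run) and regression-normalized.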

[2] = tested on: RARg:RXRa (NR concentration 270 nM, RXRa partner concentration 90 nM)
Outline: as §1

[3] = tested on: RARg homodimer (NR concentration 270 nM)
Outline: as §1

[4] = tested on: RXRa DBDmut IVT, anti-RXR (DBD mutation: RXRa K156A/R161A, NR concentration 90 nM)
Outline: as §1

[5] = tested on: RXRa homodimer (NR concentration 180 nM)
Outline: as §1

[6] = tested on: THRa:RXRa (NR concentration 90 nM, RXRa partner concentration 90 nM)
Outline: as §1

[7] = tested on: THRa homodimer (NR concentration 90 nM)
Outline: as §1

[8] = tested on: VDR homodimer (NR concentration 270 nM)
Outline: as §1

Row | Sequence | PBM binding z-score [1] | PBM binding z-score [2] | PBM binding z-score [3] | PBM binding z-score [4] | PBM binding z-score [5] | PBM binding z-score [6] | PBM binding z-score [7] | PBM binding z-score [8]
1 | TCTGCTAGGTCAGTTGGCCAGCTAACGAGCTGCC | 2.15 | 2.56 | 3.53 | 0.428 | 0.616 | 1.27 | -0.473 | -0.804
2 | CGTCCAAGGTCAAGGTCAGTGACAGAGACTCGAA | 5.06 | 6.76 | 7.62 | 3.72 | 6.77 | 4.35 | 3.7 | 3.35
3 | CCTACTGGGCCAAATAGGTCATTGATGCCGATAA | 2.48 | 2.17 | 2.25 | -0.057 | 2.2 | 1.67 | -0.13 | 0.916
4 | CCGAGCAGGCCAGGGTCACTCAAGCATTTCGCTT | 2.91 | 3.13 | 2.66 | 0.694 | 3.6 | 2.91 | 1.02 | 1.31
5 | TAACCAAGGTGAAAGGTCGTTGATGCACGCCTTG | 2.82 | 4.47 | 2.52 | 0.794 | 6.28 | 3.33 | 0.878 | 1.5
6 | ATCTCTAGGTAAACGTTCAGTGAATCCCGAGGAT | -0.498 | 0.172 | 0.369 | -0.148 | 0.0015 | 0.136 | 0.162 | -0.489
7 | GCTATTAGTTGAAAAGGCAACCGAATGATTCTCG | -0.358 | 0.0252 | 0.283 | 0.693 | 0.0743 | -0.197 | -0.317 | 0.154
8 | GCTGCTAGGTCAGGCTGGTCAGCTAACGGGTACG | 2.55 | 2.75 | 4.34 | 0.391 | 1.07 | 1.63 | 0.201 | -0.177
9 | TCTTGTAGATCAAGCAGTTTAAGAAAGCCTGAGT | -0.362 | -0.283 | -0.421 | 0.644 | -0.114 | -0.266 | -0.588 | -0.00897
10 | TCGAGTAGGTTAGTCGAGGCATTCAGCCAACATA | -0.449 | -0.298 | -0.249 | -0.0873 | -0.032 | 0.444 | -0.612 | -0.393
11 | TCTATTAGTTGAAGGGCAACCTACGAGTCCGTTT | 1.2 | 0.698 | 0.806 | 1.51 | 0.858 | 0.233 | -0.0206 | 1.42
12 | AGAATGAGGTTATACGTAGATCAAGGAAGAAAGT | 0.606 | 1.96 | 1.11 | 1.82 | 2.3 | 2.04 | 0.406 | 0.854
13 | TCGAGTAGGTGAGGGGCATTCAGAATGGCGTCGA | 0.716 | -0.0952 | -0.106 | 0.0823 | 0.442 | 0.268 | -0.559 | -0.687
14 | ACTATTATTTGACTTAGGGCAACCGATACGACGC | 1.2 | 1.18 | 1.35 | 1.24 | 0.818 | 1.18 | 1.52 | 1.41
15 | GGAACGAGGGCATTCGAGTAGATAGCATGGCGAT | 0.0849 | 0.96 | 1.23 | 3.24 | 0.859 | 1.41 | -0.662 | 1.51
16 | GCTCGGAGGACAAGGTCAGTGCTTTGTCCGTAGA | 3.23 | 2.82 | 3.65 | 0.477 | 1.29 | 2.77 | 1.49 | 0.406
17 | GGAACGAGGGCAGGTTGATAGCAGAGTTTGATGG | 1.3 | 0.763 | 1.26 | 0.971 | 0.496 | 0.552 | 0.392 | 1.16
18 | CGTCACAGTTCAAGGTAACGTAACAGAAAGCAGC | 1.63 | 2.45 | 2.53 | 2.69 | 2.14 | 2.24 | 1.24 | 1.53
19 | TCTAGTAGGTTAGGGGCATTCAGAATGGCGTCGA | 1.31 | 0.656 | 0.586 | 1.42 | 0.98 | 1.03 | 0.797 | 1.39

Row | Sequence | PBM binding z-score [1] | PBM binding z-score [2] | PBM binding z-score [3] | PBM binding z-score [4] | PBM binding z-score [5] | PBM binding z-score [6] | PBM binding z-score [7] | PBM binding z-score [8]
20 | AGTCAAATTTCAGGACGAGGTAACGTAAAGCACG | 0.179 | 0.276 | 0.438 | -0.237 | 0.24 | 2.29 | 1.82 | 0.197
21 | CAAACTAGGTCAAGGTCAGAGTCGGTTTGTGCCA | 4.8 | 5.32 | 6.42 | 2.33 | 4.6 | 4.29 | 3.28 | 2.79
22 | AGAATGAGGATAAGATCAGGGAAACAGAATACAT | -0.0231 | 0.224 | 0.322 | -0.458 | 0.578 | 1.42 | 0.69 | -0.103
23 | TCCAGTTGGTCACGGAGGTCACACACGACGGGTA | 4.6 | 4.87 | 4.79 | 1.11 | 4.8 | 3.84 | 2.09 | 2.65
24 | GGAACGAGGGCATTCGGGTTGATAGCATGGCGAT | 0.654 | 1.05 | 1.55 | 3.18 | 0.826 | 2.68 | 0.0871 | 4.11
25 | ATATGTAGGTTACATCCTGGTCATTCAGGCTATG | 1.25 | 1.72 | 1.3 | 0.78 | 1.35 | 1.26 | 0.551 | 0.582
26 | CGAACTAGGTCATTGACAGGACCGTGAATAGTAA | 2.09 | 3.59 | 3.95 | 2.37 | 2.17 | 2.32 | 0.476 | 1.15
27 | ATATGTAGGTTATCGGGGCATTCAGTTTGCGCAT | 1.53 | 1.3 | 1.24 | 1.35 | 1.25 | 1.49 | 1.4 | 2.14
28 | ACTATTAGTTGCGACGAGGGCAACCGATAGGTTG | 0.942 | 0.259 | 0.489 | 0.4 | 0.472 | 1.09 | 0.3 | 0.643
29 | TCATATAGGTAAAGGTGAAATTCGAACGATATGA | 1.3 | 1.56 | 1.28 | 0.746 | 2.19 | 1.37 | -0.553 | -0.144
30 | ACTCGTTGGTCAGCTGAGGTCACACACAATTCGG | 4.41 | 4.16 | 4.25 | 1.3 | 4.06 | 5.18 | 5.14 | 3.72
31 | CGAACTAGGTCAGAACAGGACGGTGAAGGATGAT | 1.69 | 2.3 | 3.17 | 0.53 | 1.14 | 2.43 | -0.175 | -0.257
32 | CCTACTGGGCCACGAAAGGTCAGTGATTCAGTGA | 3.87 | 3.69 | 4.04 | -0.37 | 3.1 | 3.1 | 0.0818 | 0.0755
33 | CGAACTAGGTCATTGACAGGACAGTGCATAGTAA | 2.87 | 4.65 | 4.3 | 2.22 | 2.43 | 2.85 | 0.816 | 1.86
34 | GCATATAGGTAATACAAGGTGAAAGCCCGATTGT | 0.51 | 0.492 | 0.56 | 0.379 | 0.681 | 4.09 | 0.763 | -0.285
35 | ACTATTAGTTGAGACGAGGGCAACTGATAGGTTG | 1.19 | 0.865 | 0.97 | 0.568 | 0.797 | 2.41 | 0.298 | 0.702
36 | AGAACGAGGGCAATCAGTTGATAGCACGGGTGGC | 1.08 | 1.25 | 1.74 | 1.89 | 0.909 | 1.04 | 0.0484 | 1.61
37 | CCTAGCTGGTCAAGGTCACACACGCTATAGGTAC | 4.06 | 4.56 | 4.74 | 1.82 | 4.92 | 3.97 | 3.76 | 2.88
38 | CGTCAAAGTTGAACTAAGGTAACGTAAAGCACGC | 1.98 | 2.06 | 1.86 | 0.678 | 1.68 | 4.72 | 1.74 | 0.519

Row | Sequence | PBM binding z-score [1] | PBM binding z-score [2] | PBM binding z-score [3] | PBM binding z-score [4] | PBM binding z-score [5] | PBM binding z-score [6] | PBM binding z-score [7] | PBM binding z-score [8]
39 | CTCGAAAGGTCGTGCTCAGGTGATTATACCAAAC | 2.98 | 4.97 | 4.05 | 2.27 | 4.89 | 3.89 | 1.39 | 1.25
40 | CTCGAAAGGTCGTGCTCAGGTGAGGATACCAAAC | 2.88 | 5.12 | 3.74 | 2.24 | 4.62 | 4.22 | 2.06 | 0.965
41 | GCTGCTAGGGCAACTGATGGTCAGCTAAAGCTCG | 0.973 | 0.792 | 1.27 | -0.0325 | -0.494 | -0.0894 | -1.3 | -1.03
42 | TTACCAAGGTGAGCTGAGGTCGGTGATCCAACTC | 1.46 | 0.608 | 0.586 | -0.659 | 0.505 | 4.31 | 1.25 | 0.0612
43 | CGAACTAGGTCAGAACAGGACTGTGAAGGATGAT | 1.6 | 2.33 | 2.99 | 0.646 | 1.19 | 1.97 | -0.0804 | -0.341
44 | TCGAGTAGGTTAGTCGGGGCAATCAGCCAACATA | 0.889 | 0.0718 | 0.25 | 0.255 | 0.0944 | 2.38 | -0.198 | -0.417
45 | TCTGCTAGGTCAGTTGGTCGGCTAACGAGCTGCC | 2.21 | 2.28 | 3.11 | 0.384 | 0.902 | 1.17 | -0.205 | -1.1
46 | ATCTCTAGGTAACAAGTTCAATGAAAGAGAGGAC | 2.24 | 2.06 | 1.8 | 2.15 | 1.31 | 1.76 | 1.19 | 3.97
47 | TCATATAGGTAAAGTTGAAAGTCGAACGATATGA | 0.521 | 0.699 | 0.882 | 1.02 | 1.15 | 0.311 | -0.665 | 0.121
48 | GCTGCTTGGTCAGGTTGGTCAGCTAACGGGTACG | 0.727 | -0.088 | 0.0673 | 0.0173 | -0.438 | -0.199 | 0.0955 | 0.00601
49 | CGTCATAGTTCAACTAAGGTAACGTAAAGCACGC | 2.62 | 3.44 | 3.83 | 2.38 | 2.7 | 5.14 | 1.9 | 1.51
50 | TGAGTGAGGTTATAAGATCAGGGAACGTTGCAAA | 0.44 | 1.43 | 1.12 | 0.109 | 1.88 | 1.59 | 0.117 | 0.655
51 | ATCTCTAGGTAACCAATTTCAGTGAATGCCGAAC | 0.515 | 0.324 | 0.586 | 0.556 | 0.198 | 0.887 | 0.984 | 0.312
52 | CAGCCTAGGTCAGGGCTAGTATAGGAGGAACGTT | 2.38 | 2.93 | 3.76 | -0.422 | 1.49 | 1.82 | 0.321 | -0.179
53 | AGTCAAAGTTAAGGACGAGGTAACGTAAAGCACG | 0.455 | 0.647 | 0.899 | -0.752 | 0.474 | 3.19 | 2.65 | -0.263
54 | CGTCAAAGTTCAAGGTAACGTATCAGAAAGCAGC | 3.97 | 5.22 | 6.45 | 4.52 | 4.44 | 3.06 | 1.44 | 3.38
55 | ACTATCAGGCCAAGTTTGGGTCACTCAAACAAAG | 2.56 | 2.71 | 2.11 | 0.348 | 0.935 | 2.93 | 1.81 | 0.829
56 | GCTGCTAGGTCAACTGATGGGCAGCTAAAGCTCG | 3 | 4.73 | 5.5 | 1.45 | 2.89 | 2.68 | 0.684 | -0.378
